An excerpt weighted towards active compounds, which were near 1.5% of everything screened.
EBV gp42 inh: EBV gp42 inhibition | AID 1085 | inhibition, % (tested at 21.74 µM) | Fluorescence polarization binding assay, mP read-out | 220,000 compounds, 0.42% hits; in the data active means inhibition above about 50%
MCL1-BIM inh: disrupts human MCL1 binding to BIM-BH3 peptide; GST-MCL1 / FITC-Bim-BH3 fluorescence polarization; inhibition, % at 10.9 µM; 320,000 compounds, 0.68% hits;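 active means inhibition above the mean inhibition of all tested compounds plus 3 SD, set per campaign, cut at about 40% in these data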;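 further: 0% = DMSO wells and 100% = unlabeled Bim-BH3 peptide control; higher means more loss of mP so more displacement of Bim peptide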
eLon inh: inhibits E. coli Lon protease; purified E. coli Lon protease, fluorescence polarization; inhibition, % at 7.94 µM; 360,000 compounds, 0.42% hits; AID 602123; in the data active means inhibition above about 13%, passing the limit was not always enough;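 further: 0% = enzyme with probe and DMSO and 100% = no enzyme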
GLD-1 TGE inh: GLD-1-TGE RNA interaction inhibition (C. elegans). Q17339. purified GLD-1 + fluorescein TGE RNA, fluorescence polarization. inhibition, % at 5.96 µM. 320,000 compounds, 0.44% hits. AID 2280;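 active means percent inhibition above a per-plate cutoff, the plate mean of test compounds plus 3 SD, cut at about 30% in these data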;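 further: 0% = DMSO wells with GLD-1 and probe and 100% = wells lacking GLD-1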
Bcl-xL primary: Bcl-xL (human) inhibition. GST-Bcl-xL / FITC-Bim BH3 peptide fluorescence polarization. inhibition, % at 10.9 µM. 320,000 compounds, 0.7% hits;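 active means inhibition above the mean of all tested compounds plus 3 SD, cutoff set per campaign, cut at about 30% in these data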;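 further: 0% = DMSO wells and 100% = unlabeled Bim-BH3 peptide competitor; inhibitors lower millipolarization by displacing the labeled peptide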
MEX-5 binding: C. elegans MEX-5 TCR-2 RNA binding activity | Q9XUB2 | MEX-5/FITC-TCR2 RNA binding, fluorescence polarization; hits give low values | activity score (negative = inhibition of binding), % at 10 µM | 300,000 compounds, 0.38% hits | AID 1832;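 active means inhibition past about -25% in most replicates, and total fluorescence under double the plate's negative control median, limit read from the data; inconclusive means replicates evenly split on the limit, or fluorescence at least double controls; inactive means too little inhibition in most replicates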;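 further: 0% = DMSO and -100% = 5 µM competing unlabeled TCR2 RNA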
Bcl-xL conf: counter-screen for MCL1 inhibitors: confirmation of human Bcl-xL inhibitors; shares compounds with MCL1-BIM inh; GST-Bcl-xL / FITC-Bim BH3 peptide FP binding; inhibition, % at 10.9 µM; 1,700 compounds, 54% hits; AID 2166;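 active means inhibition above a cutoff equal to the mean inhibition of all tested compounds plus 3 SD, cut at about 30% in these data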;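 further: 0% = DMSO wells and 100% = unlabeled Bim BH3 control peptide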
MCL1 BIM confirm: confirmation of human MCL1 and BIM-BH3 interaction inhibitors; shares compounds with MCL1-BIM inh; GST-MCL1 / FITC-Bim-BH3 fluorescence polarization; inhibition, % at 10.9 µM; 1,700 compounds, 61% hits; AID 2168;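 active means inhibition above the average of all tested compounds plus 3 SD, cut at about 40% in these data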;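 further: 0% = DMSO wells and 100% = unlabeled Bim-BH3 control peptide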
An asterisk follows results filed as active.

For CCOC(=O)c1cc2c(=O)n3ccccc3nc2n(Cc2ccco2)c1=NC(=O)c1ccc(OC)cc1OC the results were EBV gp42 inh -12.2, MCL1-BIM inh 52.2*, eLon inh -11.5, GLD-1 TGE inh 18.6, Bcl-xL primary 48.8*, MEX-5 binding -0.5, Bcl-xL conf 11.2 and MCL1 BIM confirm 11.6.
Screening CC(C)OC(=O)c1c2c(n3ccccc13)C(=O)c1ccccc1C2=O returned EBV gp42 inh 87.6*, MCL1-BIM inh 122.2*, eLon inh -2.5, GLD-1 TGE inh -6.9, Bcl-xL primary 88.9*, MEX-5 binding -30.5*, Bcl-xL conf 135.8* and MCL1 BIM confirm 151.2*.
`O=C(NCCc1ccc(F)cc1)c1coc(=O)c(Br)c1` gave MCL1-BIM inh -1.5, eLon inh -0.8, GLD-1 TGE inh 2.5, Bcl-xL primary 1.8 and MEX-5 binding -2.9.
Screening O=C(NCN1CCN(c2ccccc2)CC1)c1cnccn1 returned MCL1-BIM inh 140.1*, eLon inh -4.1, GLD-1 TGE inh 3.4, Bcl-xL primary 3.2, MEX-5 binding 0.4, Bcl-xL conf 6.8 and MCL1 BIM confirm 6.2.
Screening CN1/C(=C\C=N\NC(=O)c2ccc(O)cc2)C(C)(C)c2ccccc21 returned EBV gp42 inh -6.9, MCL1-BIM inh 47.3*, eLon inh 13.0, GLD-1 TGE inh 31.6*, Bcl-xL primary 38.9*, MEX-5 binding 4.9, Bcl-xL conf -15.3 and MCL1 BIM confirm -28.3.
COc1ccc(Cl)cc1CN1CCN(c2nc(C)cc(C)c2C#N)CC1 was read as EBV gp42 inh 49.4, MCL1-BIM inh 85.2*, eLon inh 4.5, GLD-1 TGE inh 14.0, Bcl-xL primary 78.0*, MEX-5 binding -18.2, Bcl-xL conf 57.2* and MCL1 BIM confirm 81.8*.
`Cc1ccc(C)n1-c1ccc(C(=O)O)cc1` gave EBV gp42 inh -7.4, MCL1-BIM inh 44.7*, GLD-1 TGE inh 5.5, Bcl-xL primary 11.2, MEX-5 binding -50.5*, Bcl-xL conf 21.4 and MCL1 BIM confirm 40.8*.
`CCOc1ccc(C(C(=O)NC2CCCCC2)N(C(=O)Cc2cccs2)c2ccc(-n3cnnn3)c(OC)c2)cc1` (stereo not drawn) gave EBV gp42 inh 7.4, MCL1-BIM inh 4.3, eLon inh 14.5, GLD-1 TGE inh 1.6, Bcl-xL primary 7.1 and MEX-5 binding 0.3.
Screening O=C(O)C(=O)/C(=C\c1ccccc1)c1ccc2ccccc2n1 returned EBV gp42 inh -38.1, MCL1-BIM inh -15.1, eLon inh -29.4, GLD-1 TGE inh 5.5, Bcl-xL primary -9.4 and MEX-5 binding -6.0.
Screening CCOC(=O)C1=C(CSc2nc(CC)c(C)cc2C#N)OC(N)=C(C#N)C1c1ccccc1 (stereo not drawn) returned EBV gp42 inh -11.6, MCL1-BIM inh -3.8, eLon inh -13.8, GLD-1 TGE inh -23.9, Bcl-xL primary 2.3 and MEX-5 binding -0.1.
Screening O=C(O)C(=O)/C(=C\c1ccc([N+](=O)[O-])cc1)c1ccc2ccccc2n1 returned EBV gp42 inh -6.6, MCL1-BIM inh -33.8, eLon inh -46.9, GLD-1 TGE inh -13.3, Bcl-xL primary -26.0 and MEX-5 binding -13.9.
Screening Fc1ccccc1Nc1nc2c(s1)CCc1ccccc1-2 returned EBV gp42 inh -57.5.
`Cc1ccc(Sc2cc(C(=O)NCCCN(C)C)c3ccccc3n2)cc1` gave MCL1-BIM inh 86.1*, eLon inh 11.5, GLD-1 TGE inh 68.6*, Bcl-xL primary 78.0*, MEX-5 binding 1.0, Bcl-xL conf 6.4 and MCL1 BIM confirm 2.1.
CCCn1c(C(C)Nc2nc(-c3cc(Cl)c(N)c(Cl)c3)cs2)nc2cc(Cl)c(N3CCCCC3)cc21 (stereo not drawn) was read as MCL1-BIM inh 2.5, eLon inh 2.6, GLD-1 TGE inh -1.3, Bcl-xL primary -1.1 and MEX-5 binding -0.6.
For Cc1c(O)c2c3c(cccc3c1O)C(=O)N(c1ccccc1)C2=O the results were EBV gp42 inh 83.1*, MCL1-BIM inh 97.9*, eLon inh -14.3, GLD-1 TGE inh 82.0*, Bcl-xL primary 90.9*, MEX-5 binding inconclusive, Bcl-xL conf 92.3* and MCL1 BIM confirm 105.3*.
CC1=NN(C(N)=S)C(=O)C1N=Nc1cccc(Cl)c1 (stereo not drawn) was read as MCL1-BIM inh 13.6, eLon inh -6.7, GLD-1 TGE inh 3.6, Bcl-xL primary 9.2 and MEX-5 binding -3.4.
O=c1oc2ccccc2nc1/C=C(O)/C=C\c1ccccc1 was read as EBV gp42 inh -20.3, MCL1-BIM inh 69.0*, eLon inh -11.5, GLD-1 TGE inh 34.5*, Bcl-xL primary 56.7*, MEX-5 binding 1.8, Bcl-xL conf -40.2 and MCL1 BIM confirm -94.0.
`COc1ccccc1N(CC(=O)NCc1ccco1)S(=O)(=O)c1ccc(C)cc1` gave MCL1-BIM inh 46.7*, eLon inh -7.9, GLD-1 TGE inh -1.1, Bcl-xL primary 11.2, MEX-5 binding -1.8, Bcl-xL conf 33.1* and MCL1 BIM confirm 79.0*.
CCC1Cc2c(nc(N)c3c(N)nc(N4CCOCC4)c(C#N)c23)O1 (stereo not drawn) was read as EBV gp42 inh -16.7, MCL1-BIM inh 0.4, eLon inh 5.0, GLD-1 TGE inh 5.9, Bcl-xL primary 5.7 and MEX-5 binding 0.5.
Screening COc1ccc(NC(=O)c2cc(S(=O)(=O)N3CCCC3)c[nH]2)cc1 returned MCL1-BIM inh 107.6*, eLon inh -8.5, GLD-1 TGE inh 3.3, Bcl-xL primary 3.5, MEX-5 binding 0.5, Bcl-xL conf 12.6 and MCL1 BIM confirm 9.7.
O=C(NNC(=O)c1ccc2[nH]c(=O)c(=O)[nH]c2c1)c1cccc(Br)c1 was read as MCL1-BIM inh 4.1, eLon inh -8.8, GLD-1 TGE inh -3.1, Bcl-xL primary 5.1 and MEX-5 binding 2.0.
`CC(=O)c1cc2c(s1)-c1cc(F)ccc1OC2` gave EBV gp42 inh 19.1, MCL1-BIM inh 15.1, eLon inh 4.2, GLD-1 TGE inh 9.1, Bcl-xL primary 10.3 and MEX-5 binding -3.8.
For C[C@H]1CN([C@@H](C)CO)S(=O)(=O)c2ccc(C#Cc3cccnc3)cc2O[C@@H]1CN(C)C(=O)Nc1ccc2c(c1)OCO2 the results were eLon inh -4.0.
For O=C(Cc1cnn(-c2ccccc2)c1)c1ccc(O)c(O)c1O the results were EBV gp42 inh -8.2, MCL1-BIM inh 64.0*, eLon inh 3.2, GLD-1 TGE inh 1.7, Bcl-xL primary 16.4, MEX-5 binding -15.1, Bcl-xL conf 13.6 and MCL1 BIM confirm 39.6.
